PKA-R2B act: activators of human PKA-R2B complex; PKA-R2B holoenzyme dissociation, Cy5-IP20 fluorescence polarization; R2B truncated from residue 108, S112A mutant; 0% DMSO only, 100% 113 µM cGMP; activation, % at 11.4 µM; P22694+P31323; 0.079% of 340,000 active;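 active means activation above a cutoff set at the mean over all compounds plus 3 SD, cut at about 18% in these data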;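 further: higher means more holoenzyme dissociation and a rise in polarization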
ANO1 block: mouse TMEM16A channel inhibition, primary screen | Q8BHY3 | HEK293 TMEM16A/YFP iodide influx fluorescence, ionomycin | normalized B-score (activity score, 25-100; higher = stronger inhibition) at 10 µM | 1.2% of 310,000 active | AID 588511;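 active means ratio plate-corrected score three or more library SD toward inhibition, starting fluorescence score within five deviations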;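 further: score derived from kinetic fluorescence span divided by baseline fluorescence per well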
CHT PAM: allosteric activators of human choline transporter CHT; 0.49% of 310,000 active; CHT-expressing cells, membrane potential dye, choline EC20; active compounds read high; LV-AA mutant CHT in HEK293 cells; B-score at 10 µM;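 active means initial fluorescence not abnormally high and integrated response B-score, plate-corrected, over 3 SD above library mean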
Target sequence (Q9GZV3 whole entry, looked up): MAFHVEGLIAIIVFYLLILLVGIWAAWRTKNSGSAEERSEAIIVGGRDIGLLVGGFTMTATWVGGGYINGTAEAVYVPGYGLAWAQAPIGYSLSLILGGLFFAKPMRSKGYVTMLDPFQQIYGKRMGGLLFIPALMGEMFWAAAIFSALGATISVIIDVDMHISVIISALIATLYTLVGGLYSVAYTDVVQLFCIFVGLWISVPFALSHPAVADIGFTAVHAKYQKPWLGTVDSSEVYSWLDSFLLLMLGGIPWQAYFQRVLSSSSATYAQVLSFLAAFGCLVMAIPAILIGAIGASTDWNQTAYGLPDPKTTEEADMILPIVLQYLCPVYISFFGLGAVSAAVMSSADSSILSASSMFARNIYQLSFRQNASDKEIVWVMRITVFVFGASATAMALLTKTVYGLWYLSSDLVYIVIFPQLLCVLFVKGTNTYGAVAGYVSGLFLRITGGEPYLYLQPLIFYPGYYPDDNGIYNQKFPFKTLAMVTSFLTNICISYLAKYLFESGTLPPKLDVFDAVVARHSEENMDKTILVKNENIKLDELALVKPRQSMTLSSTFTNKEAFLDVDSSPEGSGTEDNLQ
CHT inh: human CHT choline transport inhibition; Q9GZV3; CHT-expressing cells, membrane potential dye, choline response; active compounds read low; B-score at 10 µM; 0.86% of 310,000 active; AID 488975;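 active means B-score over 3 SD under the library average, and starting fluorescence ratio not unusually high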;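 further: choline stimulus applied at its EC90 after an EC20 pre-addition; B-score computed on integrated fluorescence ratio after choline addition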
PKA-R1A activ: activates the PKA-R1A holoenzyme complex. AID 504707. 0.083% of 340,000 active. PKA-R1A dissociation, Cy5-IP20 fluorescence polarization; scaled: DMSO 0%, 113 µM cGMP 100%. activation, % at 11.4 µM. P00514+P68181;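 active means percent activation above the mean of all tested compounds plus 3 SD, cut at about 19% in these data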;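 further: higher means more PKAc released from R1A so a rise in polarization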
TMEM16A act: activators or potentiators of mouse TMEM16A chloride channel; 0.3% of 340,000 active; HEK293 TMEM16A/YFP-H148Q/I152L, iodide quench fluorescence; active compounds read low; B-score at 10 µM; Q8BHY3;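 active means fluorescence-ratio B-score plate-corrected deviation score at least 3 library SD below zero, with starting fluorescence score within 5 deviations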;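 further: channel opened by trigger with iodide after compound preincubation; score built on the fluorescence ratio of max minus min over baseline; more negative score means more quench and so TMEM16A activation or potentiation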
TMEM16A reconf: TMEM16A (mouse) chloride channel inhibition, re-confirmation; HEK293 TMEM16A/YFP-H148Q, iodide quench fluorescence; ionomycin added to raise cell calcium; AID 652189; inhibition, % at 10 µM; shares compounds with ANO1 block; 39% of 2,300 active;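 active means mean duplicate percent inhibition, scaled so buffer wells are 0 and the reference blocker 100, over three buffer SD above buffer mean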
HEK293 Ca mobil: alters calcium mobilization in TMEM16A HEK293 cells, counter-screen | shares compounds with ANO1 block | AID 652231 | 2% of 2,300 active | TMEM16A/YFP HEK293, Fluo4 calcium mobilization | calcium response (% of ionomycin), % at 10 µM;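 active means duplicate-averaged calcium signal over 20% of the ionomycin maximum, relative to buffer baseline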;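 further: each well's signal is peak minus trough fluorescence divided by its pre-addition baseline; 0% = buffer wells and 100% = ionomycin wells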
YFP-HEK293 quench: acts in parental YFP-HEK293 cells lacking TMEM16A, counter-screen; shares compounds with ANO1 block; iodide YFP quench, ionomycin; YFP ratio F(max-min)/F0 at 10 µM; 2,300 tested, under 10 active; AID 652233;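 active means yellow fluorescent protein signal ratio exceeding the buffer control mean by over 5 SD of those controls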;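 further: ratio is mean of duplicate wells from kinetic YFP trace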
ClC-1 inh: blocks the rat ClC-1 voltage-dependent chloride channel. shares compounds with ANO1 block. CHO ClC-1-YFP, iodide influx fluorescence quench; iodide control reads 0, buffer control 100. ratio percent, % at 10 µM. 2,300 tested, under 10 active;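 active means duplicate-mean ratio percent above the mean of iodide-only control wells, which defines zero, plus 5 of their SD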;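 further: higher percent means stronger block of ClC-1 iodide influx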
The depositor's hits bear a star; i = inactive; / = no result shown. In the library only some 2.5% were active in any assay of this set; here they are far more common.

SMILES	PKA-R2B act	ANO1 block	CHT PAM	CHT inh	PKA-R1A activ	TMEM16A act	TMEM16A reconf	HEK293 Ca mobil	YFP-HEK293 quench	ClC-1 inh
CCN(CC)CCCNc1nc2ccccc2c2[nH]c3ccc(OC)cc3c12	0.0	/	/	/	-10.5	i	/	/	/	/
Cc1c(C(c2ccccc2Br)c2c(C)n(C)n(-c3ccccc3)c2=O)c(=O)n(-c2ccccc2)n1C	-2.5	i	i	i	9.0	i	/	/	/	/
CCCn1nnc(NC(=O)COc2ccc(C3CCCCC3)cc2)n1	1.4	100*	i	i	-8.6	i	44.0%*	i	-0.979	-9.0
CCn1cc(CN2CCCC(C(=O)Nc3ccc(-c4cscn4)cc3)C2)cn1 (configuration not stated)	2.0	i	i	i	-9.1	i	/	/	/	/
O=C(NCC(=O)N(Cc1cccs1)C(C(=O)NC1CCCCC1)c1ccco1)c1ccco1 (configuration not stated)	5.1	i	i	i	-1.5	i	/	/	/	/
CCN(CC)S(=O)(=O)c1ccc(NC(=O)c2cc(C(=O)OC)cc([N+](=O)[O-])c2)cc1	-9.1	i	i	i	-8.3	i	/	/	/	/
O=C1CSC(=S)N1N=Cc1c(F)cccc1Cl	0.0	/	/	/	2.8	/	/	/	/	/
CCCCn1c(SCC(=O)N2CCCC2)nnc1-c1ccccc1	-4.0	100*	i	i	-1.4	i	i	i	-1.11	-11.0
Cc1ccccc1C(=O)NCC(=O)NCC1(N2CCOCC2)CCCCC1	0.1	i	i	i	6.1	i	/	/	/	/
Cc1ccc(C(=O)CSc2nnc(COc3cccc(C)c3)o2)cc1	4.0	100*	i	i	4.1	i	i	i	-1.06	-12.0
CCOC(=O)c1[nH]c2ccc(OC)cc2c1NC(C)=O	-5.4	i	i	i	0.6	/	/	/	/	/
CC1=CC(C)C(C(=O)O)C(C(=O)O)C1 (configuration not stated)	-1.8	100*	i	i	-10.2	i	i	i	-0.83	-5.0
CC(C)OC(=O)C1C2C=CC3(CN(Cc4cccs4)C(=O)C13)O2 (configuration not stated)	1.7	100*	i	i	-4.7	i	i	i	-0.983	-14.0
O=C(CSc1nnc(CNC(=O)c2c(F)cccc2F)o1)Nc1ccc2c(c1)OCCO2	-2.4	i	i	i	-9.2	i	/	/	/	/
Cc1cccn2c(CNC3CCCc4ccccc43)c(C(=O)N3CCOCC3)nc12 (configuration not stated)	-11.3	i	i	i	2.8	i	/	/	/	/
COC(=O)c1sc(NC(=O)c2cc(-c3ccccc3)nc3ccccc23)c(C#N)c1C	0.4	100*	i	i	-4.9	i	42.0%*	i	-1.04	-22.0
COC(=O)C(Cc1ccc(OC(=O)c2ccccc2Cl)cc1)N1Cc2ccccc2C1=O (configuration not stated)	-9.2	100*	i	i	3.2	i	i	i	-1	-5.0
Cc1ccc(C)c(OCC(=O)NCCNC(=O)COc2cc(C)ccc2C)c1	4.4	100*	i	i	4.8	i	i	i	-1.25	-12.5
Nc1ccc(N(CCO)CCO)cc1	-67.6	i	i	i	-64.1	i	/	/	/	/
Cc1cccc(S(=O)(=O)C(C#N)c2nc3ccccc3nc2N2CC(C)OC(C)C2)c1 (configuration not stated)	1.3	25*	i	i	-6.2	i	18.0%*	i	-0.873	-17.0
COc1cccc(NC(=O)NCc2c(-c3ccccc3)noc2C)c1	-6.5	i	i	i	-6.2	i	/	/	/	/
COc1ccc(CNC[C@H]2O[C@@H](n3cnc4c(N)ncnc43)[C@H](O)[C@@H]2O)cc1OC	0.7	/	/	/	1.3	/	/	/	/	/
O=C(CSc1ccc(F)cc1)N1CCC(c2nc3ccccc3s2)CC1	-11.1	100*	i	i	-12.0	i	29.0%*	i	-1.18	-6.5
CC(OC(=O)CCc1nc2ccccc2c(=O)[nH]1)C(=O)c1ccc(C(C)(C)C)cc1 (configuration not stated)	3.2	100*	i	i	-9.2	i	28.0%*	i	-1.02	-23.5
CSc1ccc(/C=C(\NC(=O)c2ccco2)C(=O)N2CCCCC2)cc1	-14.5	i	i	i	9.3	i	/	/	/	/
SMILES	PKA-R2B act	ANO1 block	CHT PAM	CHT inh	PKA-R1A activ	TMEM16A act	TMEM16A reconf	HEK293 Ca mobil	YFP-HEK293 quench	ClC-1 inh
CCOC(=O)c1c(C)n(C)c2ccc(OC)c(NC(=O)CN3CCSCC3)c12	2.7	i	i	i	3.2	i	/	/	/	/
Cc1ccc(NC(=O)CNc2cccc(S(=O)(=O)N3CCCCC3)c2)cc1F	-26.4	25*	i	i	-8.1	i	i	i	-0.877	-7.5
COc1cc(NS(=O)(=O)c2ccc(C)cc2C)cc(OC)c1OC	-0.6	100*	i	i	-1.0	i	28.5%*	i	-0.989	-11.5
COc1cccc(CNCCc2c[nH]c3ccccc23)c1OCc1ccccc1	0.3	25*	i	i	3.8	i	54.0%*	i	-0.853	-17.5
c1ccc(-c2noc(CSc3nc4ccccc4o3)n2)cc1	-0.5	i	i	i	-5.1	i	/	/	/	/
c1ccc(-c2nc(-n3nc4ccccc4n3)nc3ccccc23)cc1	-13.4	100*	i	i	-0.4	i	i	i	-1.02	-6.0
Cc1cccc(C)c1NC(=S)N(CCCN1CCN(C)CC1)Cc1cccs1	-1.6	i	i	i	-9.3	i	/	/	/	/
